These results are taken from PubChem BioAssay AID1845226 (National Center for Advancing Translational Sciences (NCATS), 2023).

Molecules are shown by their SMILES. Records with an inconclusive call do not appear. Where a call stands in place of a potency, no number is given. Calls of active or inactive are those of the source. Calls come from the whole dose curve; as a rule, active = well fitted inhibition curve with a large enough effect; inconclusive = small, poorly fitted or top-dose-only effect; inactive = no such curve, though single readings can be large or run the other way.
Potency is the fitted concentration of half-maximal effect.

This test is described as follows: Confirmatory fluorescence-based thiol-reactive (MSTI) qHTS assay for identification of artifact compounds. To be noted: MSTI thiol-reactivity probe, 1 h; series mostly up to 39.2 µM. In short, it runs like this:
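Concentration–response testing used 4 uM MSTI. Signal read at Ex 525/Em 598 nm after one hour in darkness at ambient temperature.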
Take `CC(C)c1nn2c(=O)cc(COC(=O)c3cccc(NC(=O)COc4ccc(F)cc4)c3)nc2s1`: the Potency entry is “inactive”.

On to `Cc1sc2ncn(CC(=O)N3CCN(c4ccccc4)CC3)c(=O)c2c1S(=O)(=O)N1CCC(C)CC1`, for which the Potency result is “inactive”.

Regarding `Cc1cc(N[S+](=O)([O-])c2ccc(NC(=O)Cc3ccc(Cl)nc3)cc2)no1`, the Potency result is “inactive”.

As for `COc1ccc(C(=O)O)cc1Nc1nc2ccc(C)cc2n2cnnc12`, the Potency result is “inactive”. The value for `CCOC(=O)C(C)Sc1ccc2nnc(-c3ccc(F)cc3)n2n1` (stereo not drawn) was “inactive”; that for `COC(=O)c1c(NC(=O)COc2ccc(C(C)C)cc2)sc2c1CCCC2` was “inactive”. The value for `COc1ccccc1N1CCN(c2ncnc3c2cnn3-c2ccc(C)cc2)CC1` was “inactive”; that for `CC(C)(C)C(=O)NC1(C(F)(F)F)C(=O)Nc2c1c(=O)[nH]c(=O)n2-c1ccccc1` (stereo not drawn) was “inactive”. The entry for `Cc1cn(C2CCC(CO)O2)c(=O)[nH]c1=O` (stereo not drawn) is “inactive”; for `Cc1ccc(C)c(N2CCN(Cc3csc(C)c3)CC2)c1` it is “inactive”; for `Cc1ccc(CN(Cc2ccco2)C(=O)COc2ccc(Cl)cc2Cl)cc1` it is “inactive”. As for `O=C1CCC(=O)N1CO`, the Potency entry was “inactive”. The value for `Cc1cc(OC(=O)c2c(C)cc(O)cc2O)cc(O)c1C(=O)O` was “inactive”; that for `COc1ccc(NC(=O)N2CCc3c(sc4c3CCCC4)C2c2ccccc2OC)cc1` (stereo not drawn) was “inactive”.

Take `COc1ccc(Nc2nc(Nc3ccc(OC)cc3OC)nc(N3CCOCC3)n2)c(OC)c1`: the Potency is 6.12 µM (active). With `CCCS(=O)(=O)N1CC(=O)N(c2ccc(C)cc2)C(C)(C(=O)NC2CCCCCC2)C1` (stereo not drawn), the Potency entry is “inactive”. The value for `Clc1ccccc1Cn1c(-c2cccs2)nc2ccccc21` was “inactive”; that for `Oc1ccc(-c2nc3ccc(Cl)cn3c2Nc2ccc3c(c2)OCO3)cc1` was 0.77 µM (active); that for `CC1(C)S[C@@H]2[C@H](NC(=O)C3(N)CCCCC3)C(=O)N2[C@H]1C(=O)O` was “inactive”. The value for `COc1ccccc1C(CC(=O)Nc1ccc(F)cc1)c1ccccc1` (stereo not drawn) was “inactive”. For `CC(C)C(=O)OC1=CN(Cc2ccccc2)S(=O)(=O)c2ccccc21`, the Potency entry was “inactive”. The entry for `COc1ccc(N2C(=O)CSC23C(=O)N(CC(N)=O)c2ccccc23)cc1` (stereo not drawn) is “inactive”; for `Clc1ccccc1CNc1ncnc2nc[nH]c12` it is “inactive”. The entry for `COc1ccc(NC(=O)C(=O)Nc2ccc3nc4n(c(=O)c3c2)CCCCC4)c(OC)c1` is “inactive”; for `O=C(COCc1cc(-c2cccs2)on1)NCc1ccc(Cl)cc1` it is “inactive”. The value for `CCN(CC)c1ccc(-c2nc(-c3ccccn3)no2)cc1[N+](=O)[O-]` was “inactive”; that for `CC1(C)S[C@@H]2[C@H](NC(=O)[C@H](N)c3ccccc3)C(=O)N2[C@H]1C(=O)O` was “inactive”; that for `COc1ccc(NC(=O)CSc2nc(-c3ccccc3)nc3c2Cc2c(CO)cnc(C)c2O3)cc1Cl` was “inactive”. Turning to `CC(C)C(=O)SCCCCCCC(=O)Nc1nc(-c2ccccc2)cs1`, the Potency entry was “inactive”. In the case of `CN(Cc1ccccc1)c1ncnc2c1nc1n2CCCC1`, the Potency result was “inactive”. For `O=C1CCCC2=C1C(c1[nH]ncc1Cl)NC(=NCCc1ccccc1)N2` (stereo not drawn), the Potency result was “inactive”.

`OCC1=C[C@@H](O)[C@@H]2C=CO[C@@H](OC3O[C@H](CO)[C@@H](O)[C@H](O)[C@H]3O)[C@H]12` (stereo partly drawn): the Potency result was “inactive”. `Nc1ccc(F)cc1F`: the Potency entry is “inactive”.
